Assay results as given in publication PMC10668032, “Altered binding affinity of SIX1-Q177R correlates with enhanced WNT5A and WNT pathway effector expression in Wilms tumor”.
The full ranking holds about 33,000 sequences; the median of “e-score” is about -0.05, and the highest 2% start at about 0.38. The sample holds the highest values, similar sequences and a random draw of the others, so the mix is not that of the screen.

Each sequence was assayed against T1, SIX1-Q177R homeodomain (human, UniProt Q15475 108-198, Q177R) (assay: universal protein binding microarray; Universal all-10-mer PBM (8x60K, AMADID 030236), 300 nM GST-tagged protein, Alexa Fluor 488 anti-GST; buffer, salt, pH and temperature not stated (as in Berger); high values mean tight binding). Settings: protein: ivt; tags: N-terminal GST; dsDNA, one strand shown.
T1 sequence: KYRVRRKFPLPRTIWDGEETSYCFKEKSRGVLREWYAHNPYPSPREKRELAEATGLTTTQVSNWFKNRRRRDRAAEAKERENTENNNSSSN
Outline: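 Homeodomains fused to GST were made by in vitro transcription/translation and measured by anti-GST western blot with a recombinant GST standard curve. At 300 nM final concentration, they were applied in duplicate to universal 'all 10-mer' protein binding microarrays (8×60K format).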

| Sequence | binding signal |
| --- | --- |
| CACACGTC | 0.221 ± 0.00539 E-score |
| AGTGTATC | 0.399 ± 0.0163 E-score |
| GGTATATA | 0.1906 ± 0.000509 E-score |
| GCGCACAC | 0.289 ± 0.0303 E-score |
| CACCTGAA | 0.2354 ± 0.0017 E-score |
| GGGTAAAC | 0.193 ± 0.00601 E-score |
| CGGAACCC | 0.234 ± 0.0277 E-score |
| ACACCATA | 0.459 ± 0.00633 E-score |
| TGTACCAA | 0.164 ± 0.0254 E-score |
| AAGTACCC | 0.2054 ± 0.000912 E-score |
| AAGACACG | 0.35 ± 0.00553 E-score |
| GTATCTCA | 0.158 ± 0.00253 E-score |
| AGTGTGCC | 0.159 ± 0.0249 E-score |
| GACCCCTA | 0.203 ± 0.0141 E-score |
| CTCGAGTA | 0.164 ± 0.00196 E-score |
| GGCGTCAA | 0.177 ± 0.0347 E-score |
| TACACGGA | 0.402 ± 0.00597 E-score |
| AACCCCCG | 0.244 ± 0.0392 E-score |
| ACACGCCG | 0.404 ± 0.009 E-score |
| CCCGCGCA | 0.176 ± 0.0199 E-score |
| AGTGTTAC | 0.387 ± 0.0129 E-score |
| CGACACCA | 0.488 ± 0.00517 E-score |

| Sequence | binding signal |
| --- | --- |
| AAACACCG | 0.4654 ± 0.00275 E-score |
| ACACCCTA | 0.4661 ± 0.00184 E-score |
| CCGACACA | 0.295 ± 0.0445 E-score |
| GTGTCAAA | 0.4527 ± 0.00139 E-score |
| CCCCGTCG | 0.161 ± 0.0244 E-score |
| ACTGGTAT | 0.2685 ± 0.000262 E-score |
| ATGACACC | 0.4917 ± 0.00156 E-score |
| GTGTAGCA | 0.425 ± 0.0131 E-score |
| ACGGGGGA | 0.208 ± 0.00871 E-score |
| GCAACACC | 0.4669 ± 0.000587 E-score |
| CACGACCC | 0.32 ± 0.0093 E-score |
| ATCGCGGG | 0.167 ± 0.0319 E-score |
| CCCCTCGC | 0.169 ± 0.0263 E-score |
| ATGCGGTG | 0.295 ± 0.0245 E-score |
| GGTAACAC | 0.432 ± 0.00841 E-score |
| CAGCGGGG | 0.194 ± 0.00852 E-score |
| GTATGACA | 0.257 ± 0.00319 E-score |
| CTGTTACA | 0.238 ± 0.0173 E-score |
| ACACATAT | 0.239 ± 0.0295 E-score |
| ACACCCGT | 0.4709 ± 0.00247 E-score |
| TCGCACCA | 0.177 ± 0.0487 E-score |
| AGTGCGGA | 0.161 ± 0.0458 E-score |

| Sequence | binding signal |
| --- | --- |
| ACGGTGTC | 0.4875 ± 0.00246 E-score |
| ATCAGGTG | 0.224 ± 0.00902 E-score |
| AACACGTG | 0.371 ± 0.00902 E-score |
| CGTGTCGC | 0.44 ± 0.0199 E-score |
| AAATGGTG | 0.289 ± 0.00359 E-score |
| ACACTGCG | 0.383 ± 0.00512 E-score |
| GTGTGGCA | 0.246 ± 0.0251 E-score |
| CACCGTTC | 0.3236 ± 0.00306 E-score |
| AATGGGTG | 0.281 ± 0.0496 E-score |
| ACGCCCAA | 0.176 ± 0.019 E-score |
| ACACACAG | 0.269 ± 0.0266 E-score |
| ATAGTGTG | 0.188 ± 0.00817 E-score |
| AAACTAGA | 0.163 ± 0.00455 E-score |
| CCCATACA | 0.192 ± 0.0397 E-score |
| CACTGAGA | 0.202 ± 0.0113 E-score |
| GACGCCGA | 0.174 ± 0.0331 E-score |
| CCGTGCGA | 0.155 ± 0.0514 E-score |
| ATGTCGGG | 0.199 ± 0.029 E-score |
| CCAACTAG | 0.223 ± 0.00917 E-score |
| ACCGAACC | 0.197 ± 0.00959 E-score |
| CTACTCCA | 0.242 ± 0.00788 E-score |
| CACAGACA | 0.155 ± 0.0227 E-score |

| Sequence | binding signal |
| --- | --- |
| ACTGTGCA | 0.195 ± 0.0266 E-score |
| ACACGTGG | 0.32 ± 0.00325 E-score |
| GTAACACA | 0.223 ± 0.0443 E-score |
| AGGCGACA | 0.25 ± 0.0166 E-score |
| CACCACCG | 0.3551 ± 0.000962 E-score |
| GCGGGTAA | 0.164 ± 0.019 E-score |
| CAGGAACA | 0.259 ± 0.00612 E-score |
| GGGTATAA | 0.152 ± 0.0231 E-score |
| ACATAGTG | 0.19 ± 0.00926 E-score |
| GCGACACA | 0.262 ± 0.0569 E-score |
| ACTCGGAC | 0.179 ± 0.0406 E-score |
| AACACGCG | 0.36 ± 0.0195 E-score |
| AACAACAC | 0.414 ± 0.0082 E-score |
| AGACACTC | 0.3634 ± 0.00141 E-score |
| AGCGGGTA | 0.158 ± 0.0257 E-score |
| CACACCTA | 0.333 ± 0.00896 E-score |
| AACACCTG | 0.44457 ± 0.000354 E-score |
| CCCCCGAC | 0.272 ± 0.00679 E-score |
| ACTTCGTG | 0.238 ± 0.000686 E-score |
| TGTGTAAA | 0.235 ± 0.0184 E-score |
| CACTCTTA | 0.164 ± 0.0568 E-score |
| AACACATA | 0.17 ± 0.0243 E-score |

| Sequence | binding signal |
| --- | --- |
| GCGTACCC | 0.237 ± 0.0376 E-score |
| CACTGGAA | 0.152 ± 0.024 E-score |
| CACCGTAG | 0.255 ± 0.00273 E-score |
| GTGCAACA | 0.292 ± 0.0195 E-score |
| ACTCCCTC | 0.156 ± 0.0128 E-score |
| CCGTGTTA | 0.4236 ± 0.00253 E-score |
| ATACACTC | 0.369 ± 0.0201 E-score |
| ACCGACAC | 0.425 ± 0.0144 E-score |
| ACACCTAG | 0.4448 ± 0.00199 E-score |
| CGGCGTAC | 0.209 ± 0.00229 E-score |
| AATGGGGT | 0.246 ± 0.0257 E-score |
| CACCGGTC | 0.21 ± 0.00979 E-score |
| CGGACACG | 0.373 ± 0.0179 E-score |
| CTTTGACA | 0.219 ± 0.022 E-score |
| AATAGGTG | 0.207 ± 0.0434 E-score |
| CGAACACC | 0.4736 ± 0.00203 E-score |
| ACCAGAAT | 0.161 ± 0.0505 E-score |
| CCTATAAC | 0.194 ± 0.0389 E-score |
| GGGTTGTA | 0.169 ± 0.0161 E-score |
| AGAGCGTG | 0.189 ± 0.00653 E-score |
| CTACCACA | 0.154 ± 0.0418 E-score |
| ACTATGCG | 0.17 ± 0.0186 E-score |
